# DAX1 inh-1 = DAX1 (NR0B1) inhibitors on StAR promoter, primary screen, cell-based, luminescence, SF-1 (NR5A1), full-length DAX-1; HEK293T StAR-luciferase reporter, SF-1/DAX-1 repression relief; inhibition, % at 6.8 µM; 370,000 compounds, 1.1% hits; AID 652010, 2013;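 active means inhibition above the mean over all tested compounds plus 3 SD, cut at about 3.6% in these data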;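 further: 0% = DAX-1 cells with DMSO and 100% = cells lacking DAX-1 with DMSO; higher inhibition means more luminescence from relief of DAX-1 repression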
# hgDAF12 agonist = H. glycines DAF-12 receptor agonists, primary screen, cell-based, luminescence, HEK293, GAL4 fusion, UAS-luciferase; Nuclear hormone receptor DAF-12 (Heterodera glycines), GAL4 fusion; HEK293 GAL4-hgDAF12 UAS-luciferase reporter, agonist luminescence; normalized to butyrate control; activation, % at 6.8 µM; 370,000 compounds, 1.8% hits; AID 687014, 2013;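 active means activation above a cutoff set at the mean of all screened compounds plus 3 SD, cut at about 10% in these data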;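 further: 0% = DMSO wells and 100% = sodium butyrate wells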
# DAX1 inh-2 = DAX1 (NR0B1) inhibitors, primary screen, cell-based, HEK293, Gal4-DAX1, luciferase luminescence; HEK293 Gal4-DAX1 luciferase reporter; AID 504766, 2011; Nuclear receptor subfamily 0 group B member 1 (Homo sapiens), P51843; 340,000 compounds, 0.99% hits; inhibition, % at 6.75 µM;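 active means inhibition above the mean over all tested compounds plus 3 SD, cut at about 4.2% in these data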;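 further: 0% = DAX1-transfected cells with DMSO and 100% = empty-vector control cells with DMSO; inhibition shows as a rise in luminescence from relieved DAX1 repression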
# Target sequence (P51843 207-470 limits assumed): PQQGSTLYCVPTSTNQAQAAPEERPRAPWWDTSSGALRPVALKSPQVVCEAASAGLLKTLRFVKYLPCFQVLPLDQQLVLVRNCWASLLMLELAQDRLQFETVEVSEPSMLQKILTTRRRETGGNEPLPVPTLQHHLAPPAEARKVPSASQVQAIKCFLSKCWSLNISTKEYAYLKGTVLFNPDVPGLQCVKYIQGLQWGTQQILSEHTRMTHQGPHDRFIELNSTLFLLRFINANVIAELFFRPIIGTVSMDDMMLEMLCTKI
# ssDAF-12 act = S. stercoralis DAF-12 nuclear receptor activators, primary screen, cell-based, luminescence, HEK293, GRIP1 co-expression, lit1-tk-luc | Nuclear hormone receptor DAF-12 (Strongyloides stercoralis) | HEK293 ssDAF-12/GRIP1 lit1-tk-luc reporter; % of 3 µM dafachronic acid response | AID 652126, 2013 | 370,000 compounds, 1% hits | activation, % at 6.8 µM;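 active means activation above the mean over all tested compounds plus 3 SD, cut at about 0.9% in these data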;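 further: 0% = DMSO-only wells and 100% = 3 µM delta7-dafachronic acid wells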
# hcDAF-12 act = H. contortus DAF-12 nuclear receptor activators, primary screen, cell-based, luminescence, HEK293, lit1-tk-luc reporter. HEK293 hcDAF-12 lit1-tk-luc reporter; 0% DMSO, 100% Δ7-dafachronic acid. activation, % at 6.8 µM. 370,000 compounds, 1.4% hits. AID 652067, 2013;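 active means activation above the mean of all tested compounds plus 3 SD, cut at about 5.5% in these data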;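 further: 100% = response to 3 µM Δ7-dafachronic acid high control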
# An asterisk follows results filed as active; nt = no result given. This is a sample that favours compounds with a hit; in the whole collection about 4.1% have one here.
SMILES,DAX1 inh-1,hgDAF12 agonist,DAX1 inh-2,ssDAF-12 act,hcDAF-12 act
COc1ccc(-n2cnc3cc(C(=O)NCC4CCCO4)ccc32)cc1 (centres undefined),0,-1,1,-2,-1
Cc1noc(C)c1NC(=O)Nc1cccc2c1O[C@H](CN(C)C(=O)Nc1ccc(C(F)(F)F)cc1)[C@@H](C)CN([C@H](C)CO)C2=O,-1,-1,-1,-1,-1
C[C@H]1CCC/C=C/[C@@H]2C[C@H](O)C[C@H]2[C@H](O)[C@H](S(=O)c2ccc(O)cc2)CC(=O)O1 (some centres undefined),6.3*,-8,-3,-2,-2
COc1ccc(-n2c(SCC(=O)Nc3cc(C)on3)nc3c([nH]c4ccccc43)c2=O)cc1,3,4,0,1.1*,3
c1cc(-c2cccs2)nc(-c2cccs2)c1,0,-3,2,0,-2
O=C(CNS(=O)(=O)c1ccc(Br)cc1Cl)OCC(=O)N1CCCC1=O,0,1,1,-1,-1
O=C(Nc1ccccc1)Nc1ccc(Br)c(Cl)c1,0,12*,-1,-1,6.5*
Cc1cc(NC(=O)C(C)SCC(=O)O)no1 (centres undefined),1,1,0,-1,-1
NS(=O)(=O)c1ccc2nc(NC(=O)Nc3ccccc3F)sc2c1,2,10*,1,0,5
CC(C)n1cc(/C=N/Nc2ccc(Cl)c(C(=O)O)c2)c2ccccc21,nt,nt,4.5*,nt,nt
CC(C)NC(=O)NC1CCN(CC(=O)Nc2ccc3c(c2)OCCO3)CC1,-3,-1,nt,-1,-3
Cc1cc(C)n2nc(SC(C)C(=O)Nc3ccc(Cl)cn3)nc2n1 (centres undefined),0,2,0,-1,1
COC(=O)c1cn[nH]c1NC(=S)Nc1ccc(Cl)c(Cl)c1,2,6,2,-1,3
FC(F)(F)c1ccccc1Cc1c(-c2ccccc2)nc2ccc(Cl)cn12,1,6,nt,0,2
NC(=O)C(CCCCN1CCCCC1)(c1ccccc1)c1ccccc1,4.1*,0,2,-1,-2
CC1(C)CC(=O)C(C2C3=C(CC(C)(C)CC3=O)Oc3c(Br)cc(Br)cc32)=C(O)C1 (centres undefined),1,11*,1,1,3
Cc1noc(C)c1NC(=O)Nc1ccc2c(c1)C(=O)N([C@@H](C)CO)C[C@@H](C)[C@H](CN(C)C(=O)Nc1cccc3ccccc13)OCCCC[C@H](C)O2,-1,1,0,-1,1
Cc1cc(NC(C)c2ccccc2)n2ncc(-c3ccccc3)c2n1 (centres undefined),1,8,4.7*,0,2
Oc1ccc(-c2csc(Nc3ccccn3)n2)cc1,1,11*,4.7*,0,5
O=C1NC(=Nc2ccccc2)S/C1=C\c1cccs1,0,7,1,1.4*,5
Cc1nc2nc(C)c(NS(=O)(=O)c3ccc(Cl)cc3)c(=O)n2[nH]1,0,4,0,0,6.4*
CN(C(=O)c1ccco1)c1nc(-c2ccccc2)cs1,3.7*,11*,3,0,5.9*
COc1ccc(-c2cc(-c3ccc(Cl)cc3)n[nH]2)c(O)c1,2,11*,5.4*,0,5
Cc1ccc(Cn2cc(CN(C)S(=O)(=O)c3ccccc3Br)nn2)cc1,0,0,nt,-1,-3
COc1ccccc1NC(=S)NNC(=O)c1ccncc1,0,4,-1,-1,-1
SMILES,DAX1 inh-1,hgDAF12 agonist,DAX1 inh-2,ssDAF-12 act,hcDAF-12 act
CCOC(=O)C1=C[C@@H](C(C)(C)C)N(S(=O)(=O)c2ccc([N+](=O)[O-])cc2)[C@H]1c1ccccc1Cl,-2,0,nt,-1,0
CC1CCN(c2ccc(NC(=O)c3cccnc3Cl)cc2)CC1,1,12*,2,-1,0
COc1cc(/C=N/NS(=O)(=O)c2ccc(C)cc2)ccc1OCc1cccc(C(=O)O)c1,2,10*,-8,0,3
O=C1CN(c2ccccc2)C(=S)N1c1ccccc1,1,3,4.4*,-1,1
O=C(Nc1ccccn1)N1CCOCC1,0,3,2,-1,1
Cc1cc(Nc2ccc(C)c(Br)c2)n2nc(C)nc2n1,0,0,4.4*,-3,-1
NNC(=O)c1csc(-c2cccc(C(F)(F)F)c2)n1,0,1,-1,-2,-1
COC(=O)[C@H](C)NC(=O)[C@@H]1CCCN1C(=O)CNP(=O)(OCc1ccccc1)OCc1ccccc1,nt,0,nt,-1,-2
Oc1ccc2ccccc2c1C=NNc1ccccn1,-4,2,0,2.0*,6.0*
O=C(CNC(=O)N1CC(=O)Nc2ccccc21)Nc1ccccc1,3,6,1,0,3
Oc1ccc(/C=N/NC(=S)NC2CC3CCC2C3)cc1 (centres undefined),2,8,2,-1,1
COc1ccccc1N1CC(C(=O)Nc2nc(C)cs2)CC1=O (centres undefined),2,0,0,1,4
C/C(=N\Nc1nccnc1Cl)c1ccc(O)c(C)c1,2,12*,-1,0,4
Clc1ccc(OCc2nc(-c3ccncc3)no2)c(Cl)c1,3,12*,2,1,6.1*
O[C@H](COc1ccccc1)CN1CCC(C(O)(c2ccccc2)c2ccccc2)CC1,1,2,nt,-1,-1
Cc1ccc(S(=O)(=O)N2CCN(C(=O)Cn3c(=O)oc4ccccc43)CC2)cc1,2,10,1,1.0*,4
O=C(N[C@@H](Cc1cccnc1)C(=O)N1CCC[C@H]1C(=O)NC1CCCC1)c1ccc(Cl)c(Cl)c1,0,1,nt,-1,0
CC(=O)c1ccccc1NC(=O)Cn1c(=O)cnc2ccccc21,0,-2,4,0,6.1*
COC(=O)[C@]12CCCCC=C1N(Cc1cccc3ccccc13)C(=O)[C@H](CC(=O)N1CCCCC1)C2,-1,0,nt,-1,0
COC(=O)c1n[nH]c2ccccc12,1,2,0,1.0*,6.2*
COc1ccc(OC)c(C(=O)c2coc3ccc(OC(C)=O)cc23)c1,0,-2,0,-1,-1
O=C(NC1CCCC1)[C@@H]1CCCN1C(=O)[C@@H](NC(=O)N1CCOCC1)c1ccccc1,0,-1,nt,-1,0
